From PubChem BioAssay
Mito fusion act: qHTS Assay for Small Molecule Inhibitors of Mitochondrial Division or Activators of Mitochondrial Fusion; actives 0.23% (n = 320,000); S. cerevisiae fusion-defective mutant growth rescue, CellTiterGlo 48 h; Potency, µM (top dose mostly 46.1 µM), most hits filed as activators; further: nearly all actives have a fitted effect of over 45% in size
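Temperature-sensitive fusion-defective S. cerevisiae (e.g. fzo1-1, mgm1-5) were grown with compound in YPEG medium (3% ethanol, 3% glycerol) for 48 hours at 37C. Growth rescue was measured as viability by CellTiterGlo luminescence after 10 minutes at ambient.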
TDP43 rescue: qHTS of TDP-43 Inhibitors; actives 1.8% (n = 410,000); Potency, µM (series often up to 46.1 µM), most hits filed as activators; AID 652104, 2013; TDP-43 expressing yeast growth rescue, BacTiter-Glo, 24 h; further: nearly all actives have a fitted effect of over 50% in size
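Luminescence from BacTiter-Glo reports growth of TDP-43-expressing yeast after 24 hr at 30 deg C with compound. Cells were raffinose-pregrown to mid-log, then seeded in galactose medium at OD600=0.02.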
FUS suppressor: qHTS for Suppressors of FUS Proteinopathy: Primary screen using FUS-linked yeast assay | AID 1347120, 2019 | Potency, µM (series often up to 76.6 µM), hits mostly activators | actives 0.24% (n = 390,000) | S. cerevisiae FUS-expressing, growth rescue, OD600, 24 h; further: nearly all actives have a fitted effect of over 55% in size
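Toxicity suppression screen in FUS-yeast. Cells induced with 2% galactose, starting OD 0.005, treated 24hr at 30C with compounds at multiple final concentrations; growth by OD600.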
aSyn yeast inh: qHTS of alpha-syn Inhibitors | AID 652106, 2013 | Yeast expressing alpha-synuclein, growth rescue, BacTiter-Glo, 24 h | Potency, µM (titrated, usually from 46.1 µM), hits mostly activators | actives 0.14% (n = 370,000); further: nearly all actives have a fitted effect of over 65% in size
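Screening used galactose-induced yeast with toxic alpha-synuclein levels, exposed to compound for 24 hr at 30 deg C. Cell growth, read with BacTiter-Glo luminescence, gave the measured signal.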
Abeta yeast res: qHTS for compounds that reverse cellular toxicity of Amyloid beta (A-beta) peptide in yeast: Primary Screen. yeast expressing A-beta42, growth rescue, OD600, 48 h; response scale: 0% DMSO, 100% iron-clioquinol control. Potency, µM (highest dose often 46.1 µM), hits mostly activators. actives 0.063% (n = 410,000). AID 1347071, 2019; further: nearly all actives have a fitted effect of over 55% in size
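Yeast growth medium received pinned compounds, then yeast cells expressing toxic A-beta were added; plates incubated at 30 C for 48 hr. Growth read as absorbance at 600 nm, normalized to DMSO and equimolar FeCl3 plus clioquinol controls.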
Large screens that a line does not name were inactive. The list is not random: actives were taken first. Their share in the collection is about 2.2%. The call rests on the fitted dose curve; in most records, active means well fitted curve in the direction sought with a large enough effect; inconclusive means small, poorly fitted or top-dose-only effect, or another doubt; inactive means no such curve, though single readings can be large; an effect the other way counts as inactive or inconclusive.

O=C1C2=C(NC(=S)NC2c2ccc(Cl)cc2)NC(c2ccc(Cl)cc2)N1c1ccc(Cl)cc1 (configuration not stated)	TDP43 rescue inconclusive, FUS suppressor 28µM
Fc1ccc(Br)cc1C1C=C(c2cccnc2)Nc2ncnn21 (configuration not stated)	TDP43 rescue 25µM
Cc1ccc(Nc2nc(C)cc(C)n2)c(Br)c1	TDP43 rescue 10µM
COc1cccc(C(=O)Nc2ccc3nc(N4CCN(c5ncccn5)CC4)cc(C)c3c2)c1OC	none (no result: TDP43 rescue, FUS suppressor, aSyn yeast inh, Abeta yeast res)
COc1ccc(S(=O)(=O)NC(=O)C2(C)CCN2C(=O)COc2ccc(Cl)cc2)cc1OC (configuration not stated)	none (no result: Mito fusion act)
CCN1C(C(=O)c2ccccc2)=C(OC(=O)C(C)C)c2ccccc2S1(=O)=O	TDP43 rescue 18µM (no result: Mito fusion act, aSyn yeast inh)
Brc1ccc(-c2nnc(-c3ccccc3Br)o2)cc1	none
Cc1noc(C)c1C(=O)Nc1cccc2ncccc12	none
O=c1ccc(/C=C/c2ccccc2)nn1Cc1ccccc1	TDP43 rescue 20µM
CC1CCCc2sc3nc(NCc4ccco4)n4ncnc4c3c21 (configuration not stated)	Mito fusion act inconclusive
O=C(N/N=C/c1ccccc1C(=O)O)c1ccccc1Br	none
Cc1ccc(C)c(N2CCN(S(=O)(=O)c3c(C)noc3C)CC2)c1	Mito fusion act inconclusive
O=c1[nH]c(C2CCCN(S(=O)(=O)c3ccccc3Cl)C2)nc2c1nnn2Cc1ccc(OC(F)(F)F)cc1 (configuration not stated)	none (no result: Mito fusion act, aSyn yeast inh)
O=C1/C(=C/c2ccccc2O)SC(=S)N1Cc1cccnc1	TDP43 rescue 13µM
CCOC(=O)c1c(S(=O)(=O)NCC(=O)N2CCN(c3ccccc3)CC2)c(C)n(C)c1C	none
CCc1cc2ccc(C)cc2nc1SCC(=O)N1CCN(C(=O)c2ccco2)CC1	TDP43 rescue 14µM (no result: FUS suppressor)
COC(=O)c1cccc(Nc2nc(-c3cccnc3)nc3ccccc23)c1	none
COC1=C(Nc2ccc(OC)cc2)C(=O)C(OC)=C(Nc2ccc(OC)cc2)C1=O	none (no result: Mito fusion act)
COc1ccc(CNC(=O)c2ccc(NC(=O)N3CCSc4ccccc43)cc2)cc1	none (no result: Mito fusion act, aSyn yeast inh)
Cc1nc(Cl)c(C(=O)NC(=O)NCc2ccccc2)c(C)c1Cl	TDP43 rescue 14µM
CCOc1ccc(NC2=C(OC)C(=O)c3ccccc3C2=O)cc1	TDP43 rescue 18µM
O=C(c1ccco1)N1CCN(c2ncnc3scc(-c4ccc(Cl)cc4)c23)CC1	TDP43 rescue 25µM (no result: Mito fusion act)
CCn1ncc(/C=N\NC(=O)c2ccc3c(c2)c(C)c(C)n3Cc2ccccc2)c1C	FUS suppressor inconclusive
COc1cc2c(NC3CCN(C(C)C)CC3)nc(N3CCCN(C)CC3)nc2cc1OCCOCCN1CCCC1	none (no result: Mito fusion act, TDP43 rescue, FUS suppressor, Abeta yeast res)
Cc1ccc(C(=O)OC(C)C(=O)Nc2ccc(Cl)cn2)s1 (configuration not stated)	TDP43 rescue 14µM
COc1ccc(-n2ncc(C(=O)NCc3ccc4c(c3)OCO4)c2C2CCN(C(=O)OC(C)(C)C)CC2)cc1	FUS suppressor 32µM (no result: Mito fusion act, aSyn yeast inh)
Clc1ccc(SCc2cc(N3CCOCC3)nc(-c3ccccn3)n2)cc1	Abeta yeast res 13µM
O=C(N/N=C/c1cccc(F)c1)NC1CCCCC1	TDP43 rescue 13µM
N#Cc1cn(Cc2cccc(Cl)c2)c2ccccc12	Mito fusion act inconclusive, TDP43 rescue 16µM (no result: FUS suppressor)
COc1ccc(-c2csc(C(C)(O)c3cccnc3)n2)cc1 (configuration not stated)	none (no result: Mito fusion act)
O=C(COc1ccc(Cl)cc1)NCc1n[nH]c(=O)c2ccccc12	none
COc1ccccc1-c1ncn(Cc2cccc(-c3ccccc3)c2)c1-c1cc(C)cc(C)c1	FUS suppressor inconclusive (no result: Mito fusion act)
CCOc1ccccc1NC(=O)c1cnccn1	TDP43 rescue 11µM
COc1ccc(S(=O)(=O)N(C)Cc2cccs2)cc1Br	TDP43 rescue 16µM
COc1ccc(/C=C(\C#N)C(=O)NC(C)c2ccccc2)cc1O (configuration not stated)	TDP43 rescue 20µM, Abeta yeast res inconclusive
CCOC(=O)c1cccc(Nc2nc(C(=O)OCC)nc3ccccc23)c1	none (no result: Mito fusion act, aSyn yeast inh)
Cc1cc(Nc2ccccc2)n(-c2cccc(Cl)c2)n1	TDP43 rescue 14µM
Cn1c(=O)n(CC(=O)NCC2CCCO2)c(=O)c2c3c(sc21)CCCC3 (configuration not stated)	aSyn yeast inh inconclusive
CCc1ccc(/C(C)=N/NC(=O)c2ccc(-n3cnnn3)cc2)cc1	none
Cc1ccc(-c2nc(S(=O)(=O)c3ccc(C)cc3)c(N3CCCCC3)o2)cc1	none (no result: Mito fusion act, aSyn yeast inh)
Cc1ccc(C)c(-n2c3nc(=O)[nH]c(=O)c-3cc3c(C)nn(-c4ccccc4)c32)c1	none (no result: Mito fusion act, aSyn yeast inh)
COc1ccc(Nc2nc3cc(-c4sccc4C)sc3c(=O)n2C)cc1OC	TDP43 rescue 35µM, FUS suppressor inconclusive (no result: Mito fusion act)
Cc1cc(Nc2ncc(Cl)cc2Cl)n(-c2ccccc2)n1	TDP43 rescue 7.1µM
COc1ccc(-n2cnc3scc(-c4ccccc4)c3c2=O)cc1	TDP43 rescue 11µM
O=[N+]([O-])c1ccc(-c2ccc(/C=N/O)o2)cc1	TDP43 rescue inconclusive
COC(=O)[C@]12C=CCN1[C@H](c1ccc(C(F)(F)F)cc1)c1c(c3ccccc3n1S(=O)(=O)c1ccc(C)cc1)C2	none (no result: Mito fusion act, TDP43 rescue, aSyn yeast inh, Abeta yeast res)
COC(=O)C[C@H]1C=C[C@H](NC(=O)C2CCOCC2)[C@@H](CO)O1	none (no result: Mito fusion act)
Cc1ccc(Cl)cc1N(C)C(=O)c1cc2ccc3cccnc3c2[nH]1	TDP43 rescue 25µM, FUS suppressor inconclusive (no result: Mito fusion act, aSyn yeast inh)
CCOc1cccc(NC(=O)C2CC(=O)N(C)C(=Nc3ccc(F)cc3)S2)c1 (configuration not stated)	TDP43 rescue 25.1µM, Abeta yeast res 15.8µM (no result: aSyn yeast inh)
O=C(NCc1ccc(F)cc1)c1cc(C2CCCN(C(=O)CCCc3ccccc3)C2)on1 (configuration not stated)	TDP43 rescue 18µM, FUS suppressor inconclusive (no result: Mito fusion act)
COc1cccc(-c2cc3nc(Nc4ccc(OC)c(OC)c4)n(C)c(=O)c3s2)c1	none (no result: Mito fusion act)
O=C(NC1CCCCC1)C(c1cccnc1)N(C(=O)c1csnn1)c1ccc(F)cc1 (configuration not stated)	none
Cn1c(COc2cccc3ccccc23)nnc1SCC(=O)OC1CCCCC1	TDP43 rescue 25µM, FUS suppressor inconclusive, aSyn yeast inh inconclusive
CCCS(=O)(=O)NC(=O)C1(C)CCN(C(=O)c2ccc3ccccc3c2)C1 (configuration not stated)	none (no result: Mito fusion act)
